A selection: hits, their analogues and other compounds. The true share with any hit is near 3.6%.
Mtb hypoxia rep: PubChem AID 1159583. hit rate 0.1% among 300,000. M. tuberculosis hypoxia-regulated fluorescent reporter, fluorescence. fluorescence inhibition, % (test concentration not listed); in the data active = fluorescence inhibition mostly above about 23%, no sharp cut-off; inactive = mostly below about 17%
Mtb betalactam: beta-lactam sensitization of Mtb H37Rv, H37Rv; M. tuberculosis H37Rv growth with meropenem, percent inhibition; inhibition, % at 25 µM; hit rate 0.27% among 330,000; AID 434955, 2010; call rule not given here;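 also: growth measured after seven days incubation then overnight dye step; 0% = bacteria only wells and 100% = bacteria with antibiotic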
VHR inh abs: VHR1 phosphatase inhibitors, primary screen, biochemical, absorbance, uHTS. inhibition, % at 13.3 µM. recombinant VHR phosphatase, pNPP absorbance. Dual specificity protein phosphatase 3 (Homo sapiens), P51452. hit rate 0.52% among 290,000; in the data active = inhibition above about 50%
Target sequence (P51452 whole entry, looked up): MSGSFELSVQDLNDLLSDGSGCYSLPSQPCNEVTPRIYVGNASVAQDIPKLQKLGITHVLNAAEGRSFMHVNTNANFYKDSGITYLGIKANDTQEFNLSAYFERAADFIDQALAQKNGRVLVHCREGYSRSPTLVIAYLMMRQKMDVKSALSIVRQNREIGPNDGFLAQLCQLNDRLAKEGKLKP
GDH-TPI counter-1: GDH-TPI coupling enzyme inhibitors, primary screen, artefact control for M. tuberculosis FBA inhibitor project, biochemical, absorbance, full deck | inhibition, % at 4.8 µM | AID 588335, 2011 | hit rate 1.2% among 360,000 | GDH-TPI coupled enzyme counterscreen, NADH absorbance; in the data active = inhibition above about 30%;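 also: 0% = DMSO wells and 100% = wells lacking the enzyme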
Mtb FBA inh: Mtb FBA enzyme inhibitors, primary screen, biochemical, fluorescence, strain H37Rv; Fructose-bisphosphate aldolase (Mycobacterium tuberculosis (strain ATCC 25618 / H37Rv)), …; purified M. tuberculosis FBA, fluorescence read-out; inhibition, % at 1 µM; hit rate 2.3% among 360,000;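 also: 0% = vehicle and 100% = reference inhibitor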
Target sequence (P9WQA3 whole entry, looked up): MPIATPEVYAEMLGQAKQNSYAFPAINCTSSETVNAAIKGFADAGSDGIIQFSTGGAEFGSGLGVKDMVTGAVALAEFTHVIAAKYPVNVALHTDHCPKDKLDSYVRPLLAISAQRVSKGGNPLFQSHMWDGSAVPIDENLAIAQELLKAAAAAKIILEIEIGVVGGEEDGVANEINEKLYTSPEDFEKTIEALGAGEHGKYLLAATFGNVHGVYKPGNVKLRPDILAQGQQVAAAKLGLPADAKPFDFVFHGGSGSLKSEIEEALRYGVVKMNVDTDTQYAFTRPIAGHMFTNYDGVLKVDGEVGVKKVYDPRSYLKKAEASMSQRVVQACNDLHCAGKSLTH
Mtb FBA confirm: M. tuberculosis aldolase blockers, biochemical, fluorescence, strain H37Rv, confirmation; shares compounds with Mtb FBA inh; purified M. tuberculosis FBA, fluorescence read-out; inhibition, % at 1 µM; hit rate 78% among 5,600; AID 651616, 2012;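 also: 0% = vehicle wells and 100% = reference inhibitor wells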
GDH-TPI counter-2: GDH-TPI coupling enzyme inhibitors, artefact control for M. tuberculosis FBA inhibitor project, biochemical, fluorescence, high throughput; hit rate 81% among 5,600; GDH-TPI coupled enzyme counterscreen; AID 652141, 2013; inhibition, % at 1 µM; shares compounds with Mtb FBA inh; in the data active = inhibition above about 10%
* hit, by the source's call; . = no result shown; + = active, no number. Rule as the data show it, unless noted: active = inhibition above about 27%; inactive = the rest.

SMILES	Mtb hypoxia rep	Mtb betalactam	VHR inh abs	GDH-TPI counter-1	Mtb FBA inh	Mtb FBA confirm	GDH-TPI counter-2
O=c1oc2ccccc2c(Nc2ccccc2)c1[N+](=O)[O-]	4	-3	38	7	-1	.	.
COc1ccc(C2=CC(=O)CC(c3ccc4c(c3)OCO4)C2)cn1 (stereo not given)	16	.	.	.	.	.	.
COCCNC(=O)c1c(N)n(CCC2=CCCCC2)c2nc3ccccc3nc12	4	0	-6	13	54*	77*	56*
Cc1nn(-c2ccccc2)c2nc(Cl)c(C(=O)O)cc12	-1	-9	-4	6	31*	+	+
CC1CN(C(=O)c2cc3cc(Cl)ccc3[nH]2)CC(C)O1 (stereo not given)	5	-3	16	6	1	.	.
Cc1ccc(C(=O)NN=Cc2cc(Br)c(Br)o2)cn1	4	.	.	.	.	.	.
CCCCc1cc(=O)oc2cc(OCC(=O)NCC3CCC(C(=O)O)CC3)ccc12 (stereo not given)	.	3	-3	11	21	.	.
O=C(NN=Cc1cccnc1)c1cc2ccccc2o1	7	.	.	.	.	.	.
COCCN1CN(S(=O)(=O)c2cccc(Cl)c2)c2nc3ccccc3nc21	-3	7	44	27	29*	54*	30*
Cc1ccccc1-c1nnc(-c2cccs2)o1	26	0	14	-4	29*	165*	128*
CC(=NNC(=O)Cn1nc(C)c([N+](=O)[O-])c1C)c1ccc(Cl)s1	8	.	.	.	.	.	.
Cc1cc(OC(C)C(=O)NCc2ccccn2)c2c(C)c(Cc3ccccc3)c(=O)oc2c1 (stereo not given)	8	3	-6	9	4	.	.
Cc1ccc(C2C=C(c3ccccc3)Nc3ncnn32)cc1 (stereo not given)	.	-17	.	0	30*	38*	26*
C/C(=N\Nc1nc(-c2cc(C)ccc2C)cs1)c1cc2c(ccc3ccccc32)oc1=O	.	1	-6	12	29*	69*	43*
CCn1cc(C2C(C(=O)Nc3ccc(Br)cn3)=C(C)NC3=C2C(=O)CCC3)c(C)n1 (stereo not given)	2	-12	6	13	33*	132*	94*
CCC(=O)Nc1c(S(=O)(=O)c2ccc(C)cc2)c2nc3ccccc3nc2n1C(C)c1ccccc1 (stereo not given)	-5	-1	8	5	58*	50*	30*
Cc1ccc(C(O)c2ncc(-c3cccc4ccccc34)[nH]2)c(C)c1 (stereo not given)	.	.	.	-3	39*	+	+
COc1ccc2sc(C)cc(=O)c2c1	.	.	.	15	107*	88*	52*
O=[N+]([O-])c1cccc(C=NN=C2c3ccccc3-c3ccccc32)c1	.	.	.	9	30*	144*	109*
FC(F)(F)c1cccc(-c2nc3nc(Cl)c(Cl)nc3[nH]2)c1	.	14	0	36*	31*	35*	42*
CN1CCN(C=NC2=C(C#N)C(c3ccccc3)C3=C(CC(C)(C)CC3=O)O2)CC1 (stereo not given)	-10	.	.	.	.	.	.
O=C(C=Cc1ccco1)Nc1ccccc1N1CCCCC1	13	.	.	.	.	.	.
COC1=CC2C3=C(C(NC(C)=O)CCc4cc(OC)c(OC)c(OC)c43)C2C1=O (stereo not given)	0	.	.	.	.	.	.
Cc1ccc(C(=O)NN=Cc2ccc(OC(=O)c3cccc(F)c3)cc2)cn1	-2	.	.	.	.	.	.
CC1(C)OC2C(CO)OC(n3c(N4CCCCC4)nc4c(N)ncnc43)C2O1 (stereo not given)	8	.	.	.	.	.	.
SMILES	Mtb hypoxia rep	Mtb betalactam	VHR inh abs	GDH-TPI counter-1	Mtb FBA inh	Mtb FBA confirm	GDH-TPI counter-2
COCCCNC(=O)c1cc2c(=O)n3cccc(C)c3nc2s1	3	0	6	19	65*	66*	47*
O=C(NCc1ccccc1)C1=CC(C2CC2)CC(OCCCCO)O1 (stereo not given)	-1	.	.	.	.	.	.
CCOC(=O)c1sc(=S)n(Cc2ccccc2)c1C	7	-1	10	3	3	.	.
Cn1c(=O)c(/C=C/c2ccccc2)nc2ccccc21	-4	0	16	4	10	.	.
COc1ccc(-c2nc3n(c(=O)c2C#N)CCS3)cc1	11	-4	16	7	28*	32*	28*
Cc1ccc2nc3c(cc(C(=O)NCc4ccco4)c(=N)n3Cc3ccco3)c(=O)n2c1	3	9	26	14	42*	49*	36*
COc1cc(C=NNC(=S)Nc2cccc(Cl)c2C)ccc1OCC(=O)N1CC(C)OC(C)C1 (stereo not given)	-5	.	.	.	.	.	.
COc1ccc2c(CC(=O)N[C@@H](Cc3c[nH]c4ccccc34)C(=O)O)cc(=O)oc2c1	-3	14	20	27	22	.	.
NC(=O)C1(N2CCCCC2)CCN(C(=O)c2cccn3c(=O)c4cc(Cl)ccc4nc23)CC1	-5	-11	14	29	40*	-2	-6
c1ccc(Oc2ccc(-c3ccnc4nc(N5CCOCC5)nn34)cc2)cc1	-3	97	26	17	42*	+	+
O=C(CCn1cnc(-c2ccccc2)c1-c1ccccc1)NN=Cc1ccc(O)cc1	-4	.	.	.	.	.	.
Cc1c(CCC(C)C)c(=O)n2c([nH]c3ccccc32)c1C#N	.	70	18	3	24	.	.
CC(CC(=O)Nc1ccc2c(c1)c(=O)n(C)n2-c1ccccc1)c1ccccc1 (stereo not given)	.	.	.	5	13	.	.
O=C(Nc1c[nH]c(=O)[nH]c1=O)c1cccc(F)c1	5	1	-3	1	-1	.	.
CCCCC(=O)Nc1ccc2c(c1)nc1n2CCOC1	-16	6	17	-1	2	.	.
CCOC(=O)C1CCN(C(=O)Nc2ccc3snnc3c2)CC1	-1	-18	10	7	10	.	.
CCc1nnc(SCc2cn3c(C)cc(C)nc3n2)n1N	-4	-9	20	-5	39*	45*	53*
COc1cc2c(N3CCOCC3)cc(O)c(CC(=O)Nc3ccccc3)c2cc1OC	.	-4	24	3	31*	6	-4
O=[N+]([O-])c1ccccc1S(=O)(=O)N1CCCCC1	7	2	-4	3	-1	.	.
CCCc1cc(=O)oc2cc(C)cc(OCC(=O)NCc3cccnc3)c12	-2	0	2	1	76*	+	+
CC(=O)Nc1cncc(-c2cnn(CC(C)C)c2)n1	.	.	.	25	61*	50*	51*
CC(C)CC(CN1C(=O)C(=O)NCC1CC(C)C)NC(=O)Cc1ccccc1 (stereo not given)	2	.	.	.	.	.	.
Cn1c(=O)nc2n(Cc3ccccc3)c3ccccc3cc-2c1=O	9	2	2	7	85*	72*	52*
CC[C@H]1C(c2ccc(F)cc2)=NN(c2ccccc2)[C@@H]1CO	-1	.	.	14	30*	65*	63*
Cc1cc(=O)oc2cc(OC(C)C)ccc12	5	5	15	10	73*	+	178*
